Screens as filed in PubChem BioAssay.
This is one part of a sample in which hits are shown more often than they occur.
Algae TAG accum – algal TAG accumulation induction; Chlamydomonas reinhardtii TAG, Nile Red fluorescence, 72 h; calls only at 10 µM (by protocol); 44,000 tested, 0.84% active; AID 1159537; call rule not given here;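 also: hits raise Nile Red signal meaning more stored TAG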
Numbers without * were called inactive; i = inactive; + = active, no number.

SMILES	Algae TAG accum
CC1CCC(N2CCN(c3ccccc3)CC2)C1 (centres undefined)	+
CCOc1ccc(C(=O)Nc2cc(OC)c(Cl)cc2OC)cc1[N+](=O)[O-]	i
COc1ccc(S(=O)(=O)N2CCN(Cc3ccc([N+](=O)[O-])cc3)CC2)cc1	i
C=CCc1cccc(C)c1OCCCN1CCCC1	i
C=CCn1c(SCC(=O)O)nnc1-c1ccccc1	i
C/C=C(\C)CN1CCN(Cc2ccccc2)CC1	i
CC1CCCC(NC2CCN(Cc3ccccc3)CC2)C1 (centres undefined)	i
Cc1ccc(NC(=O)c2ccccc2[N+](=O)[O-])cc1F	i
CC(C)(Oc1ccc(Cl)cc1)C(=O)Nc1ccc(Br)cc1F	+
O=[N+]([O-])c1ccccc1OCCCN1CCOCC1	i
CCOc1ccc(C(=O)Nc2ccc(C(C)=O)cc2)cc1Br	i
c1ccc(OCCCN2CCCCC2)cc1	i
CN1CCN(C2Cc3ccccc3C2)CC1	i
CCOc1ccccc1NC(=O)Nc1ccccc1C	i
Cc1cccc(OCCN2CCOCC2)c1C	i
OC(COc1ccccc1Br)CN1CCCCC1 (centres undefined)	+
N=c1n(Cc2ccccc2)c2ccccc2n1CC(O)COc1ccc(Cl)cc1 (centres undefined)	i
CC(C)NC(=O)c1ccccc1NC(=O)c1ccc(Br)cc1	+
COc1cccc(CN2CCN(C(=O)C(c3ccccc3)c3ccccc3)CC2)c1OC	i
CC1CCC(N2CCN(c3ncccn3)CC2)C1 (centres undefined)	i
C1=CC2CC1CC2CN1CCN(c2ccccc2)CC1 (centres undefined)	+
Cc1cc(Cl)c(OCCOCCn2ccnc2)c(Br)c1	i
Nc1nc(-c2ccccc2)cc(C(F)F)n1	i
Cc1ccc(C=C(C#N)c2nc(-c3ccc([N+](=O)[O-])cc3)cs2)cc1	i
C/C=C(\C)CN1CCN(c2ccc(C)cc2)CC1	+
SMILES	Algae TAG accum
O=C(O)CCCC(=O)Nc1ccc(C(=O)Nc2nccs2)cc1	i
COc1ccc(C(=O)NCC2CCCO2)cc1[N+](=O)[O-] (centres undefined)	i
O=C(Nc1ccccc1F)c1ccc(CSc2ccccc2)cc1	i
Cc1ccccc1OCCCN1CCOCC1	i
Cc1ccc(NC(=O)COc2ccc(Cl)cc2)c(C)c1	i
O=C(NC1CCCCCC1)c1ccc([N+](=O)[O-])cc1	i
CC(C)(Oc1ccc(Cl)cc1)C(=O)N1CCN(c2ccc(F)cc2)CC1	+
COc1cc(C(=O)NCCOc2ccccc2Cl)cc(OC)c1OC	i
Cc1ccc(OCC(O)CN2CCCCC2)c(C)c1 (centres undefined)	i
Fc1ccc(N2CCN(Cc3ccsc3)CC2)cc1	+
COc1cccc(N2CCN(C3CCC(C)C3)CC2)c1 (centres undefined)	i
CN(CC(O)COCc1ccccc1)C1CCCCC1 (centres undefined)	i
O=C(C1CCN(CCCc2ccccc2)CC1)N1CCCCC1	i
CN1CCCN(Cc2ccco2)CC1	i
COc1cccc(N2C(=O)CC(N3CCN(c4ccccc4)CC3)C2=O)c1 (centres undefined)	i
O=S(=O)(c1ccc(Cl)cc1)N1CCN(C2CCCC2)CC1	i
O=C(c1ccc([N+](=O)[O-])cc1)N1CCN(CC2CC3C=CC2C3)CC1 (centres undefined)	+
Cc1cc(C)c(OCCN2CCOCC2)c(C)c1	i
COc1cc([N+](=O)[O-])ccc1NC(=O)c1ccc(C)c(C)c1	i
COc1cc(C(=O)Nc2nc3ccc(S(C)(=O)=O)cc3s2)c([N+](=O)[O-])cc1OC	i
O=[N+]([O-])c1cccc(CN2CCN(C3CC4CCC3C4)CC2)c1 (centres undefined)	i
O=[N+]([O-])C1=C(Nc2ccccc2O)CS(=O)(=O)C1	i
Clc1ccc(OCCCN2CCOCC2)cc1	i
CCCOc1ccccc1-c1nc(SCC(=O)O)n[nH]1	i
CCOc1ccc(C(=O)Nc2cccc(NC(=O)c3ccco3)c2)cc1Br	i
SMILES	Algae TAG accum
COc1cc(NC(=O)C(Cl)Cl)c(OC)cc1Cl	+
O=C(c1cc2ccccc2o1)N1CCN(c2ccc([N+](=O)[O-])c(N3CCOCC3)c2)CC1	i
O=C1CC(c2ccc(Cl)cc2)Sc2nc(-c3ccccc3)nn21 (centres undefined)	i
CCN(Cc1ccccc1)C(=O)C1CCN(CCCc2ccccc2)CC1	+
CCOc1ccccc1OCCN1CC(C)CC(C)C1 (centres undefined)	i
Clc1ccccc1-c1nnc(-c2ccccc2Cl)o1	i
O=C1C(=O)N(CCN2CCOCC2)C(c2ccncc2)C1=C(O)c1ccc(F)cc1 (centres undefined)	i
Cc1ccc(F)cc1S(=O)(=O)Nc1ccc(Cc2ccncc2)cc1	i
O=[N+]([O-])c1ccccc1CN1CCCC1	i
Cc1ccc(NC(=O)c2ccc(N3C(=O)CCC3=O)cc2)cc1	i
Cc1ccsc1/C=C(\C#N)c1nc(-c2ccc([N+](=O)[O-])cc2)cs1	+
CC(=O)N1CCN(C2CCC(C)CC2)CC1 (centres undefined)	i
Cc1cc(C)c(C)c(OCC(=O)NCCN2CCOCC2)c1	i
COc1cc(C)nc(NCc2ccccc2)n1	+
COCCNC(=O)c1ccc(OC)c([N+](=O)[O-])c1	i
Cc1onc(-c2c(F)cccc2Cl)c1C(=O)Nc1ccccc1I	i
Clc1ccc(CN2CCC(N3CCCCCC3)CC2)cc1	i
CC1CCCCN1S(=O)(=O)c1ccc(NC(=O)c2ccc(Cl)cc2Cl)cc1 (centres undefined)	+
O=[N+]([O-])c1ccccc1CN1CCC(N2CCCCC2)CC1	i
Cc1ccc(OCCCN2CCCC2)c(Br)c1	i
Fc1ccc(-c2cc3ccccn3c2)cc1	i
O=S(=O)(NCC1CCN(S(=O)(=O)c2ccc(Cl)cc2)CC1)c1ccc(Cl)cc1	i
CC1=[N+]([O-])C(C)(C)CC(C)c2ccccc21 (centres undefined)	i
CCOc1ccc(N(C(C)C(N)=O)S(C)(=O)=O)cc1 (centres undefined)	i
C/C=C(\C)CN(C)CCN(C)C	i
SMILES	Algae TAG accum
O=c1c(CN2CCN(Cc3ccc4c(c3)OCO4)CC2)coc2ccccc12	i
Cc1ccc(N=C(NOCc2ccccc2Cl)c2nonc2N)cc1	i
Ic1ccc(OCCCn2ccnc2)cc1	i
CCN1CCN(C(=O)c2ccc(Cl)cc2[N+](=O)[O-])CC1	i
COc1cc(C(=O)Nc2cccc(C(=O)c3ccc(C)c(C)c3)c2)cc(OC)c1OC	+
COc1cccc(N2CCN(CC3CC4C=CC3C4)CC2)c1 (centres undefined)	+
C=CCc1ccccc1OCC(O)CN1CCN(c2cccc(Cl)c2)CC1 (centres undefined)	i
Cc1ccc(NC(=O)c2ccc(N3CCNCC3)c([N+](=O)[O-])c2)cc1	i
COc1ccc(NC(=O)C(Cl)Cl)cc1Cl	i
Cc1ccc(OCCCCN2CCOCC2)c(Br)c1	i
C=CCn1c(CSc2nc3ccccc3s2)nnc1SCC(=O)N1CCCCC1	i
CCN(CC)CCNC(=O)c1ccc(Cl)cc1Cl	i
CC(Oc1ccc(Cl)cc1Cl)C(=O)Nc1ccc([N+](=O)[O-])cc1 (centres undefined)	i
Cc1cc(C)c(C)c(OCCCCN2CCOCC2)c1	+
Cc1cc(NC(=O)c2ccccc2)c(C(C)C)cc1O	i
OC1(C#CCN2CCOCC2)CCCCC1	i
CCN(Cc1ccccc1)C(=O)C1CCNCC1	i
O=C(Nc1ccccc1C(=O)NCc1ccccc1)c1ccc(F)cc1	+
COc1ccc(OC)c(NC(=O)c2ccco2)c1	i
Cc1ccc(C(C)C)cc1OCCOCCN1CCOCC1	+
O=C(NC1CCCCCCC1)c1ccccc1	i
CC=Cc1ccc(OCCCOc2c(OC)cccc2OC)c(OC)c1	i
